Compound activity from PubChem.
PERK inh – block of dimerizer-induced PERK translation repression, primary screen, PERK inhibitor project, CHO PERK-DD cells, SEAP luminescence, HTS; CHO PERK-DD fusion, SEAP luminescence translation reporter; 220,000 compounds, 0.17% hits; Eukaryotic translation initiation factor 2-alpha kinase 3 (Homo sapiens), Q9NZJ5; AID 1416, 2008; inhibition, % at 5.6 µM;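 active = inhibition above the mean inhibition of all tested compounds plus 3 SD, set separately per screening campaign, cut at about 2.9% in these data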;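 also: PERK kinase domain activated by AP20187 dimerizer at 100 nM; 0% = DMSO with dimerizer and 100% = rapamycin at 8.4 µM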
eIF4H FP inh – human eIF4H binding inhibitors, primary screen, translation initiation inhibitor project, biochemical, uHTS, fluorescence polarization; Eukaryotic translation initiation factor 4H (Homo sapiens), Q15056; eIF4H fluorescence polarization binding assay; inhibition, % at 35 µM; 290,000 compounds, 0.94% hits;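 also: calls also rest on retests at 20 µM and on dose response follow-up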
MLLE-PAM2 inh – inhibitors of PABP1 MLLE–PAM2 peptide binding, primary screen, biochemical, fluorescence polarization, FITC-PAM2, GST-MLLE; AID 588489, 2011; 360,000 compounds, 0.36% hits; inhibition, % at 20 µM; in the data active = inhibition above about 35%, passing the limit was not always enough;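 also: plate controls were DMSO wells with GST-MLLE for no effect and wells lacking GST-MLLE protein for full effect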
eIF4E 4G PPI – eIF4E–eIF4G protein interaction inhibitors, primary screen, biochemical, uHTS, TR-FRET, eIF4GI fragment; TR-FRET eIF4E-eIF4GI(517-606) binding, 2 h; inhibition, % at 21.7 µM; 220,000 compounds, 0.37% hits;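 active = inhibition above about 30%, limit read from the data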;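 also: 0% = full FRET control wells and 100% = background wells lacking eIF4GI fragment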
Target sequence (P63073 whole entry, looked up, the tested form may be a part): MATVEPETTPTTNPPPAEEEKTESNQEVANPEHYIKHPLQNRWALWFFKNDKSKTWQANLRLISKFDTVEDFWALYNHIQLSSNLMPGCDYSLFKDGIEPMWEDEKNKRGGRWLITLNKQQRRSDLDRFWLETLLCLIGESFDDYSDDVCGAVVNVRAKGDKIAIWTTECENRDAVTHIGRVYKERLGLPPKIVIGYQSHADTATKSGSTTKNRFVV
Target sequence (Q04637 whole entry, looked up, the tested form may be a part): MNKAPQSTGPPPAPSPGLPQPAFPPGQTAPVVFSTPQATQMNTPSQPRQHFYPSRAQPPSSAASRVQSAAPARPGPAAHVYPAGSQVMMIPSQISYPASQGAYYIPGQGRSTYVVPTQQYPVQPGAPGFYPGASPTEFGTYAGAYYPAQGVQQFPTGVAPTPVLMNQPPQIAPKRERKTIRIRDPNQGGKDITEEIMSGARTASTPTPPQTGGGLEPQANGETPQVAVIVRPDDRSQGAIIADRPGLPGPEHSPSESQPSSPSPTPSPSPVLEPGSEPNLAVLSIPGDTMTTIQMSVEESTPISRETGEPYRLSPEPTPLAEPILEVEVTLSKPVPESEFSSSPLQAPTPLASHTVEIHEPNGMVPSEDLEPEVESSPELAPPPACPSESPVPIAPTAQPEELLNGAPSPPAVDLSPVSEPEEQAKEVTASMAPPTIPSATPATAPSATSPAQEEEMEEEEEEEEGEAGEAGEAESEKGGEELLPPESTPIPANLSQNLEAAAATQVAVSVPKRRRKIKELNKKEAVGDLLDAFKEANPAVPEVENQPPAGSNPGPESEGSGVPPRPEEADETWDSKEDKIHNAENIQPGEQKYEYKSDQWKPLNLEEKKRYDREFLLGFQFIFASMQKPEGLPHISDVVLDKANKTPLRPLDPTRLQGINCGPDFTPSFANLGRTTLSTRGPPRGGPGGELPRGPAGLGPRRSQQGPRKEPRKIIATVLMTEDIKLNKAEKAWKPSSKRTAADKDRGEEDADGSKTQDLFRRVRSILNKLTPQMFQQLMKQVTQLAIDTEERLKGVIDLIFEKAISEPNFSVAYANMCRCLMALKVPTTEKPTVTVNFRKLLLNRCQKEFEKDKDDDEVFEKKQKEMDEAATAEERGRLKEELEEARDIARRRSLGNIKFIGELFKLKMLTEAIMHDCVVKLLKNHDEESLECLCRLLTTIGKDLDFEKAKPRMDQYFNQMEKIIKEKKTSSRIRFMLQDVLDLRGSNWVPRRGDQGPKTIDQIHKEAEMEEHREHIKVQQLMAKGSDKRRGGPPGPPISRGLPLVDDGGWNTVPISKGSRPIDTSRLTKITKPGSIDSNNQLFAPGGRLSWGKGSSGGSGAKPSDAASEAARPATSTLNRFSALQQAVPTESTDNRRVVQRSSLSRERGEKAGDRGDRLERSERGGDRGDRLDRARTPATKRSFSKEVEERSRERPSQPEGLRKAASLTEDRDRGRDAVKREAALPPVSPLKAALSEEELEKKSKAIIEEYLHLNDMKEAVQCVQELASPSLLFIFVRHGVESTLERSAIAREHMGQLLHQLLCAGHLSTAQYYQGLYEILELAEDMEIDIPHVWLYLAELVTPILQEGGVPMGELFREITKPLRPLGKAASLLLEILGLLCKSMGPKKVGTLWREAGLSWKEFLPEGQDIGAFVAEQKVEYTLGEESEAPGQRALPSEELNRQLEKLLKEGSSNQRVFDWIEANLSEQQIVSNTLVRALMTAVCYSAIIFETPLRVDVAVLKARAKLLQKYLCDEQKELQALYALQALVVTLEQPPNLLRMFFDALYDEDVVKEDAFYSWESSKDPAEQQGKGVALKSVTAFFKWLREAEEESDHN
PABP FP inh – PABP poly(A) RNA binding inhibitors, primary screen, biochemical, fluorescence polarization, uHTS. 290,000 compounds, 1% hits. AID 2014, 2009. calls only at 35 µM;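 also: calls also rest on retests at 20 µM and on dose response follow-up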
Starred values were filed as active, the others as inactive; i = inactive; ? = inconclusive; · = not tested or not shown; + = active, no number; [ ] = another dose, or the depositor's remark. A selection: hits, their analogues and other compounds. The true share with any hit is near 1.6%. Unless noted, no rule for the calls is given here.

SMILES | PERK inh | eIF4H FP inh | MLLE-PAM2 inh | eIF4E 4G PPI | PABP FP inh
c1csc(-c2nn3c(Cn4cnc5ccccc54)nnc3s2)c1 | -0.9 | -8.7 | 31.1 | 33.2* | i
O=C(O)C1OC(Oc2c(-c3ccc(O)c(O)c3)oc3cc(O)cc(O)c3c2=O)C(O)C(O)C1O (centres undefined) | 0.7 | 76.5* | · | 7.2 | +
CN1/C(=C\C(=O)CSc2nnc(NCc3ccccc3)s2)C(C)(C)c2ccccc21 | -1.6 | 68.7* | -55.5 | -10.6 | +
CCCc1cc(=O)oc2c(CN3CCCC3)c(O)c(Cl)cc12 | 0.3 | 108.0* | 31.8 | · | +
CCC(=Nc1ccc(N)cc1)C1=C(O)C(C(=O)OC)C(C)(C)CC1=O (centres undefined) | 0.2 | 103.3* | 17.1 | -15.6 | +
CCN(CC)c1cccc(OCC(=O)N(C)CCC#N)c1 | -1.0 | 60.4* | -34.0 | 11.2 | +
CCOC(=O)CNC(c1ccccc1)c1cc(Br)ccc1NC(=O)OCC (centres undefined) | -1.2 | 103.7* | -0.1 | 10.6 | +
COc1cccc(-c2nc(CSCC(=O)NCC3CCCO3)c(C)o2)c1 (centres undefined) | 0.8 | -5.3 | 45.6* | -6.0 | i
O=C(CC1SC(=O)N(c2ccccc2)C1=O)Nc1ccccc1 (centres undefined) | -0.5 | -2.0 | 49.5* | 5.5 | i
O=C(Cc1ccc(F)cc1)Nc1ccc2[nH]ncc2c1 | · | 2.0 | -7.1 | · | i
CN(CC(=O)Nc1ccc(Cl)c(C(F)(F)F)c1)C(=O)c1ccc(OCC2CCCO2)cc1 (centres undefined) | · | · | 0.9 | · | ·
COC(=O)C1=C(C)NC(=O)C1(Nc1ccc(Cl)cn1)C(F)(F)F (centres undefined) | 0.7 | 1.2 | 8.9 | 35.2*[fluorescence artefact?] | i
O=C(COC(=O)/C=C/c1ccco1)Nc1ccccc1 | -0.6 | -1.6 | -10.2 | 6.8 | i
Cc1cc(C)n(CCc2nc(-c3ccco3)cs2)n1 | 0.4 | 51.3* | 10.9 | 1.8 | +
Cc1[nH]c2ccccc2c1/C=C(\C#N)C(=O)NC(C)c1ccccc1 (centres undefined) | -0.4 | -10.2 | -120.7 | 8.4 | +
COc1ccc(C)cc1-n1nnnc1SCC(=O)NC(=O)NCc1ccco1 | 0.1 | 71.6* | -42.0 | 6.8 | i
O=C(Nc1cccc(C(=O)N2CCCC2)c1)C1CC1 | · | · | 2.9 | · | ·
O=C1NN(c2ccc(Cl)c(Cl)c2)C(=O)/C1=C/c1cccc(OC(=O)c2cccs2)c1 | 0.6 | 82.1* | · | -5.1 | +
CCNC(=S)N=Nc1c(O)[nH]c2ccc([N+](=O)[O-])cc12 | 0.8 | 14.9 | 44.6* | 1.9 | i
C[n+]1ccccc1/C=C/c1ccc(F)c(F)c1 | · | · | -124.7 | · | ·
N=c1sccn1CC(=O)NC(c1ccccc1)c1ccccc1 | 0.1 | 1.1* | 2.2 | -0.7 | i
CCC(=O)OC1(C)C(=O)C=C2C=C(c3ccsc3)OC=C2C1=O (centres undefined) | · | 92.6* | -28.4 | 11.7 | +
CC(=O)NCCN=C(C)c1sc2ccccc2c1O | 0.0 | 0.4 | 35.2* | -0.8 | i
CCOCC(=O)Nc1nc2ccc(C)cc2s1 | 0.0 | -2.7 | 41.4* | 2.4 | i
COc1cc2c(cc1OC)CN(C(=O)CSc1ccccc1C)CC2 | · | · | 45.5* | · | ·
SMILES | PERK inh | eIF4H FP inh | MLLE-PAM2 inh | eIF4E 4G PPI | PABP FP inh
C[C@@H]1CC2OC(=O)[C@@]3(C)C(=O)CC[C@@](C)(C23)[C@@]1(O)CCc1ccoc1 (some centres undefined) | · | -11.6 | -14.4 | · | i
O=C1OC(Nc2ncccn2)c2ccccc21 (centres undefined) | 1.7 | -10.5 | 7.0 | -1.7 | i
NCCN1C(=O)S/C(=C\c2ccc3c(c2)OCO3)C1=O | · | -17.7 | 20.2 | · | i
COc1ccc(Cl)cc1NC(=O)CN(C(=O)c1ccco1)C1CCCCC1 | -0.8 | 0.7 | 35.6* | 1.7 | i
CCN(CCNCC(O)COCc1ccc(Cl)cc1)c1cccc(C)c1 (centres undefined) | 0.1 | 14.0* | 1.4 | -5.0 | i
O=C(NCCC(=O)N1CCN(S(=O)(=O)c2ccccc2Cl)CC1)Nc1ccccc1 | · | · | 25.5 | · | ·
CC(C)OC(=O)CC(=O)CSc1nc(-c2ccc(F)cc2)cc(-c2ccccc2)c1C#N | 1.1 | 87.6* | 20.4 | 1.9 | +
O=C(Nc1ccc(Cl)cc1)C(Cl)C(=O)c1ccccc1 (centres undefined) | · | -16.9 | 32.5 | · | i
CC(C)C1NC2(C(=O)c3ccccc3C2=O)C2C(=O)N(c3ccc(F)cc3)C(=O)C12 (centres undefined) | -0.1 | 50.6* | 38.6 | 4.2 | +
Cc1c(/C=C2\SC(=Nc3cccc(C(=O)O)c3)NC2=O)c2ccccc2n1C | 1.3 | 0.0 | -174.5 | -0.2 | +
CCOc1ccc2cc(C3CC(c4ccco4)=NN3S(C)(=O)=O)c(=O)[nH]c2c1 (centres undefined) | 0.1 | 7.9 | -41.0 | 35.7* | i
ClCCn1c(CCl)nc2ccc(Cl)cc21 | · | · | 0.2 | · | ·
CC(C)c1ccc(O)c(NC(=S)NC(=O)c2ccc3c(c2)OCO3)c1 | · | 4.3 | 46.8* | · | i
CCN(C(=O)Cn1cnc2cc([N+](=O)[O-])ccc2c1=O)C1CCS(=O)(=O)C1 (centres undefined) | 0.5 | 13.5 | -0.5 | 1.8 | i
CCCCn1c(O)c(/C=C/C=C/C=Nc2ccccc2)sc1=S | 0.1 | 54.1* | -68.3 | -4.5 | i
O=S(=O)(NC1CC1)c1ccc(S(=O)(=O)N2CCC3(CC2)OCCO3)cc1 | 0.7 | -5.9 | -2.5 | 0.1 | i
COc1ccccc1N1CCN(C2CCCN(C(=O)CCn3cncn3)C2)CC1 (centres undefined) | · | -8.6 | -10.0 | · | i
COc1cc(C2c3sc(=O)[nH]c3SC3C(=O)N(c4ccc(Br)cc4)C(=O)C32)ccc1O (centres undefined) | -0.4 | 0.7 | 47.2* | -1.9 | i
O=C(CCCCC(=O)NN=Cc1ccccc1O)NN=Cc1ccccc1O | · | · | -1.2 | · | ·
O=C(COc1ccc2c(-c3ccccc3)cc(=O)oc2c1)N[C@@H](Cc1c[nH]c2ccc(O)cc12)C(=O)O | · | 34.4 | 1.9 | · | i
Cc1ccc(N2C(=O)CC(Sc3cccs3)C2=O)cc1 (centres undefined) | -0.5 | -13.9 | 32.8 | -3.8 | i
CCOc1ccc(NC(=O)COC(=O)c2cc(C)oc2C)cc1 | · | · | 4.5 | · | ·
CC(=O)NC(CC(=O)NC1CCCc2ccccc21)c1ccccc1 (centres undefined) | · | -11.6 | -7.4 | · | i
O=C(Nc1ccccc1C(=O)O)c1cc(S(=O)(=O)N2CCCCC2)c(Cl)cc1Cl | · | -2.4 | -8.5 | · | i
Cn1c(=O)oc2cc(S(=O)(=O)N3CCC4(CC3)OCCO4)ccc21 | 0.7 | 95.1* | -8.2 | -1.5 | +
O=C(CNc1ccc2ccccc2c1)N/N=C/c1ccc([N+](=O)[O-])o1 | -0.7 | 27.2 | -2.8 | -3.8 | i
C=CCc1ccc(OCC(O)CN2CCCCC2)c(OC)c1 (centres undefined) | 1.0 | -9.4 | -32.2 | -11.4 | i
Cc1c(Cl)cccc1NC(=S)NNc1ncc(C(F)(F)F)cc1Cl | -0.5 | 11.8 | 36.5* | 4.9 | i
O=C(CSc1n[nH]c(-c2ccco2)n1)Nc1ccccc1 | · | · | -8.8 | · | ·
